Compounds without any hit were thinned out: in the full panel of roughly 83,000, 20% have a hit.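 Single-concentration screen, 48 h exposure, 96-well plates. Endpoint: percent growth. Below 10 = active.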 Unmarked numbers belong to inactive results. Calls of active or inactive are those of the source.
Experiments:
Assay in all cases: NCI-60 one-dose screen, 48 h (100 = growth as untreated, 0 = no growth, -100 = all killed)
[1] = system: DU-145 prostate; conditions: 10 µM unless noted
[2] = system: K-562 leukemia; conditions: 10 µM unless noted
[3] = system: MALME-3M melanoma; conditions: 10 µM unless noted
[4] = system: MDA-MB-231 breast; conditions: 10 µM unless noted
[5] = system: RXF 393 renal; conditions: 10 µM unless noted
[6] = system: SF-268 CNS; conditions: 10 µM unless noted
[7] = system: SF-295 CNS; conditions: 10 µM unless noted
[8] = system: SF-539 CNS; conditions: 10 µM unless noted
[9] = system: M14 melanoma; conditions: 10 µM unless noted
[10] = system: HCT-15 colon; conditions: 10 µM unless noted
[11] = system: HT29 colon; conditions: 10 µM unless noted
[12] = system: SNB-75 CNS; conditions: 10 µM unless noted
[13] = system: SNB-19 CNS; conditions: 10 µM unless noted
[14] = system: PC-3 prostate; conditions: 10 µM unless noted
[15] = system: SK-MEL-5 melanoma; conditions: 10 µM unless noted
[16] = system: UACC-62 melanoma; conditions: 10 µM unless noted
[17] = system: LOX IMVI melanoma; conditions: 10 µM
[18] = system: SK-MEL-28 melanoma; conditions: 10 µM unless noted
[19] = system: UACC-257 melanoma; conditions: 10 µM unless noted
[20] = system: U251 CNS; conditions: 10 µM unless noted

| Compound | growth [1] | growth [2] | growth [3] | growth [4] | growth [5] | growth [6] | growth [7] | growth [8] [%] | growth [9] | growth [10] | growth [11] | growth [12] | growth [13] | growth [14] | growth [15] | growth [16] | growth [17] | growth [18] | growth [19] | growth [20] |
| --- | --- | --- | --- | --- | --- | --- | --- | --- | --- | --- | --- | --- | --- | --- | --- | --- | --- | --- | --- | --- |
| CC(C)=C1C=C2CC[C@@H]3[C@](C)(CCC[C@@]3(C)C(=O)O)[C@H]2CC1 | 105% | 84.3% | 91.3% | 99.6% | 112% | 97% | 95.8% | 97.5 | 100% | 98% | 108% | 93.4% | 98.1% | 97.3% | 96.8% | 102% | 85.5% | 107% | – | – |
| Cc1nc(Sc2nc3ccc([N+](=O)[O-])cc3s2)sc1C | 31.1% | 3.13% (active) | -14.3% (active) | -15.6% (active) | -2.1% (active) | 18.7% | 82.1% | – | 11.5% | -21.2% (active) | 10.2% | 53.1% | 35.4% | 23% | 41.1% | -15.4% (active) | -46.4% (active) | 27.8% | 36.8% | 27.2% |
| O=C(O)c1ccc2c(c1)C(=O)c1ccccc1C2=O | 98.5% | 88.7% | 102% | 94.1% | 110% | 98.3% | 100% | 97.7 | 101% | 106% | 108% | 91.6% | – | 96.5% | 97.5% | 94.9% | 96.1% | 111% | – | 98.9% |
| CN(C)c1ccc(/C=C/c2nccc3ccccc23)cc1 | 101% | 92.8% | 110% | 51.3% | 102% | 97.2% | 79.1% | 99 | 88.8% | 66.4% | 98.6% | 98.8% | 79.4% | 83.4% | 86.7% | 60.9% | 87.8% | 89.4% | – | – |
| Clc1ccc(-n2ncc3c(NCCCN4CCOCC4)ncnc32)cc1 | 104% | 94.2% | 95.7% | 83.2% | 90.3% | 99.1% | 99.4% | 97 | 97.2% | 96.6% | 105% | 89.6% | 102% | 87.5% | 83.5% | 110% | 88.8% | 94.6% | – | 93.1% |
| Nc1nc(N)c2cc(Sc3cccc(C(F)(F)F)c3)ccc2n1 | 28.6% | 8.39% (active) | 31.5% | 45.3% | 42.8% | 29.5% | – | 28.6 | 13.6% | – | 14.5% | 42.7% | 34.6% | 28.3% | 21.4% | 30.3% | 17.4% | 58.4% | 27.4% | – |
| Cc1cccc2c(N)c3ccccc3nc12 | 6.74% (active) | 6.25% (active) | -37.2% (active) | -24.2% (active) | -48.2% (active) | -1.12% (active) | 5.09% (active) | – | -55% (active) | -8.39% (active) | -7.57% (active) | 2.93% (active) | 27.5% | -18.7% (active) | -77.2% (active) | -57.6% (active) | -57.3% (active) | -41.1% (active) | -22.2% (active) | – |
| Cn1ccc(=Nc2ccc(NC(=O)c3ccc(N=c4ccn(C)c5ccc([N+](=O)[O-])cc45)cc3)cc2)cc1 | 47% | 96% | 61.9% | 56.6% | -0.0973% (active) | 37.1% | 105% | – | 76.8% | 98.2% | 73% | -9.29% (active) | -5.19% (active) | 44% | 89.8% | 70.1% | 56.2% | 87.3% | 86.9% | -17.5% (active) |
| NC(=S)Nc1ccc2c(c1)Cc1ccccc1-2 | 108% | 82% | 88.4% | 69.5% | 102% | 90.5% | 98.7% | – | 99.7% | 95.7% | 87.8% | 73.8% | 87.7% | 71% | 88.9% | 77.3% | 91.4% | 103% | 69.9% | 83.7% |
